Source: PubChem BioAssay (NCI)
Values joined by “and” are separate entries in the source; they are usually repeats but may differ in a detail not shown here. Identical values can stand only once. The panel holds about 83,000 compounds, 20% with a hit somewhere; the sample as a whole holds those more often.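 The test compound was applied at a single concentration to cells in 96-well plates for 48 hours, and percent growth was recorded.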

How the values were obtained:
Test in all cases: NCI-60 one-dose screen, 48 h (100 = growth as untreated, 0 = no growth, -100 = all killed)
Details in all cases: 10 µM unless noted; active means growth percent below 10; inactive means the rest
SR leukemia = tested on: SR leukemia
RPMI-8226 leukemia = tested on: RPMI-8226 leukemia
OVCAR-8 ovarian = tested on: OVCAR-8 ovarian
OVCAR-5 ovarian = tested on: OVCAR-5 ovarian
OVCAR-4 ovarian = tested on: OVCAR-4 ovarian
SK-OV-3 ovarian = tested on: SK-OV-3 ovarian
IGROV1 ovarian = tested on: IGROV1 ovarian
OVCAR-3 ovarian = tested on: OVCAR-3 ovarian
HS 578T breast = tested on: HS 578T breast
NCI/ADR-RES ovarian = tested on: NCI/ADR-RES ovarian
T-47D breast = tested on: T-47D breast
BT-549 breast = tested on: BT-549 breast
MDA-MB-435 melanoma = tested on: MDA-MB-435 melanoma
SW-620 colon = tested on: SW-620 colon
MCF7 breast = tested on: MCF7 breast
HCT-116 colon = tested on: HCT-116 colon
HCC-2998 colon = tested on: HCC-2998 colon
KM12 colon = tested on: KM12 colon

Measured: growth

Cc1cc2ccccc2cn1
inactive: SR leukemia 109% | RPMI-8226 leukemia 100% and 114% | OVCAR-8 ovarian 102% | OVCAR-5 ovarian 107% | OVCAR-4 ovarian 108% and 90.4% | SK-OV-3 ovarian 108% and 103% | IGROV1 ovarian 144% | OVCAR-3 ovarian 112% and 111% | HS 578T breast 113% and 144% | NCI/ADR-RES ovarian 103% and 118% | T-47D breast 104% and 107% | BT-549 breast 106% and 105% | MDA-MB-435 melanoma 101% and 106% | SW-620 colon 104% and 116% | MCF7 breast 98.5% and 101% | HCT-116 colon 99% and 108% | HCC-2998 colon 112% and 118%

CC(C)C(C)(C)c1ccc(O)cc1
inactive: SR leukemia 97.8% | OVCAR-8 ovarian 106% | OVCAR-5 ovarian 106% | OVCAR-4 ovarian 108% | SK-OV-3 ovarian 107% | IGROV1 ovarian 111% | OVCAR-3 ovarian 105% | HS 578T breast 114% | NCI/ADR-RES ovarian 113% | T-47D breast 101% | BT-549 breast 110% | MDA-MB-435 melanoma 106% | SW-620 colon 101% | MCF7 breast 109% | HCT-116 colon 105%

ClCCOCCOc1ccc(C2CCCCC2)cc1
inactive: SR leukemia 98.5% | RPMI-8226 leukemia 110% | OVCAR-8 ovarian 97.1% | OVCAR-5 ovarian 95.4% | OVCAR-4 ovarian 97.7% | IGROV1 ovarian 117% | OVCAR-3 ovarian 103% | HS 578T breast 101% | NCI/ADR-RES ovarian 115% | T-47D breast 96.7% | BT-549 breast 95% | MDA-MB-435 melanoma 99.5% | SW-620 colon 110% | MCF7 breast 102% | HCT-116 colon 99.5% | KM12 colon 110%

O=c1[nH]cnc2c1ncn2C1OC(CO)C(O)C1O (stereo unspecified)
inactive: SR leukemia 106% and 83.5% and 88.4% | RPMI-8226 leukemia 101% and 93.6% and 96.5% | OVCAR-8 ovarian 106% and 100% and 103% | OVCAR-5 ovarian 116% and 114% and 96.5% | OVCAR-4 ovarian 126% and 118% and 117% | SK-OV-3 ovarian 95.7% and 104% and 105% | IGROV1 ovarian 118% and 133% and 64.6% | OVCAR-3 ovarian 113% and 111% and 107% | NCI/ADR-RES ovarian 99.5% and 105% and 102% | T-47D breast 103% and 107% and 90.2% | BT-549 breast 103% and 123% and 109% | MDA-MB-435 melanoma 121% and 98.7% and 90.2% | SW-620 colon 107% and 113% and 89.7% | MCF7 breast 100% and 96.8% and 95.6% | HCT-116 colon 102% and 116% and 92.9% | HCC-2998 colon 102% and 113% and 127% | KM12 colon 111% and 109%

CC(=O)OCC1OC(OC(C)=O)C(OC(C)=O)C(OC(C)=O)C1OC(C)=O (stereo unspecified)
inactive: SR leukemia 98.1% and 93.6% | RPMI-8226 leukemia 100% and 103% | OVCAR-8 ovarian 97.5% and 99.7% | OVCAR-5 ovarian 101% and 112% | OVCAR-4 ovarian 97% and 104% | IGROV1 ovarian 108% and 105% | OVCAR-3 ovarian 110% and 107% | NCI/ADR-RES ovarian 100% and 107% | T-47D breast 97.7% and 101% | BT-549 breast 96.3% and 103% | MDA-MB-435 melanoma 105% and 107% | SW-620 colon 102% and 105% | MCF7 breast 99.8% and 91.9% | HCT-116 colon 103%

O=c1n(CC2CO2)c(=O)n(CC2CO2)c(=O)n1CC1CO1 (stereo unspecified)
inactive: SR leukemia 17.8% | RPMI-8226 leukemia 84.6% | OVCAR-8 ovarian 64.4% | OVCAR-5 ovarian 108% | OVCAR-4 ovarian 100% | IGROV1 ovarian 52.3% | OVCAR-3 ovarian 79.2% | NCI/ADR-RES ovarian 72.2% | T-47D breast 53.5% | BT-549 breast 77.1% | MDA-MB-435 melanoma 82.9% | SW-620 colon 75.5% | MCF7 breast 42.5% | HCT-116 colon 73.9% | KM12 colon 90.3%

c1ccc2c(c1)OC1OC2Oc2ccccc21
inactive: SR leukemia 76.1% | OVCAR-8 ovarian 104% | OVCAR-5 ovarian 103% | OVCAR-4 ovarian 105% | SK-OV-3 ovarian 102% | IGROV1 ovarian 97% | OVCAR-3 ovarian 101% | HS 578T breast 92.9% | NCI/ADR-RES ovarian 95.7% | T-47D breast 100% | BT-549 breast 93.2% | MDA-MB-435 melanoma 115% | SW-620 colon 96.9% | MCF7 breast 107% | HCT-116 colon 113% | HCC-2998 colon 105% | KM12 colon 87.3%
